The record followed here is PubChem BioAssay (NCI).

SMILES strings stand for the structures. The panel holds about 79,000 compounds, 15% with a hit somewhere; the sample as a whole holds those more often. Activity calls are given as the source filed them. Rule as the data show it: active = growth inhibition above about 70%; inactive = the rest.

Experiment [1] can be described thus: NCI Yeast Anticancer Drug Screen. Data for the rad50 strain (AID 155).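 Also: 0% = growth of vehicle-only cultures of the same strain.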 Conditions: S. cerevisiae rad50 strain growth inhibition, hits give high values. In short, it runs like this: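 Vehicle-treated cultures provide the reference for the growth inhibition reported for compound-exposed, repair-deficient yeast.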
A short description of experiment [2]: NCI Yeast Anticancer Drug Screen. Data for the mec2-1 strain (AID 157). Conditions: S. cerevisiae mec2-1 strain, hits give high values. Put shortly:
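mec2-1 yeast strain, carrying an alteration in DNA damage repair or cell cycle control, was exposed to compounds; growth inhibition was measured relative to vehicle-treated controls.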

A short description of experiment [3]: NCI Yeast Anticancer Drug Screen. Data for the sgs1 mgt1 strain (AID 161).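 Also: 0% = growth of cultures given vehicle only.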 Conditions: S. cerevisiae sgs1 mgt1 strain, hits give high values. Put shortly:
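Compounds are added to genetically altered yeast, and growth is compared with cultures given vehicle alone to give percent inhibition.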

The nature of experiment [4]: NCI Yeast Anticancer Drug Screen. Data for the cln2 rad14 strain (AID 165).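 Also: 0% = growth equal to vehicle treated cultures.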 The conditions noted are these: S. cerevisiae cln2 rad14 strain, hits give high values. Put shortly:
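Yeast carrying cln2 and rad14 alterations (cell cycle control and DNA damage repair) were exposed to compounds. Growth inhibition was measured against vehicle-treated controls.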

A short description of experiment [5]: NCI Yeast Anticancer Drug Screen. Data for the bub3 strain (AID 167). Conditions: S. cerevisiae bub3 mutant strain, hits give high values. In short, it runs like this: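 Mutant yeast screening strain plus compound; vehicle-treated cultures serve as the 0% inhibition reference.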
The nature of experiment [6]: NCI Yeast Anticancer Drug Screen. Data for the mlh1 rad18 strain (AID 175). The conditions noted are these: S. cerevisiae mlh1 rad18 strain growth inhibition, hits give high values. In short, it runs like this:
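Growth inhibition of the yeast strain was measured after compound exposure and expressed relative to vehicle-treated controls. The strain carries defined defects in DNA damage repair.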

The mark [7] stands for this setting: at 5.0 µM (retest, dose inferred, filed as 0.5).
The mark [8] stands for this setting: at 50.0 µM (retest, dose inferred, filed as 5.0).

As to `CCCCCNC(=O)c1ccc(Cl)c(Cl)c1`, the growth inhibition in experiment [1] (setting [7]) was 6% (inactive); in experiment [1] (setting [8]), 49% (inactive); in experiment [1] (at 50.0 µM) it was 64.8% (inactive); in experiment [2] (setting [7]), 5% (inactive); in experiment [2] (setting [8]) it was 45% (inactive); in experiment [2] (at 50.0 µM), 28.4% (inactive). Moreover, the growth inhibition is 7% (inactive) in experiment [3] (setting [7]); 63% (inactive) in experiment [3] (setting [8]); 83.2% (active) in experiment [3] (at 50.0 µM); 16% (inactive) in experiment [4] (setting [7]); 41% (inactive) in experiment [4] (setting [8]); 33.5% (inactive) in experiment [4] (at 50.0 µM). The growth inhibition in experiment [5] (setting [7]) is 10% (inactive); in experiment [5] (setting [8]) it was 59% (inactive); in experiment [5] (at 50.0 µM) it was 64.9% (inactive); in experiment [6] (setting [7]), 1% (inactive); in experiment [6] (setting [8]), 62% (inactive); in experiment [6] (at 50.0 µM), 64.6% (inactive).

As to `CCCCCCCCCCCCSC(=NCC)NCC`, the growth inhibition in experiment [1] (setting [7]) was 89% (active); in experiment [1] (setting [8]), 99% (active); in experiment [1] (at 50.0 µM), 99.6% (active); in experiment [2] (setting [7]), 79% (active); in experiment [2] (setting [8]), 100% (active); in experiment [2] (at 50.0 µM), 99.8% (active). The growth inhibition in experiment [3] (setting [7]) is 98% (active); in experiment [3] (setting [8]) it was 100% (active); in experiment [3] (at 50.0 µM) it was 48.8% (inactive); in experiment [4] (setting [7]), 59% (inactive); in experiment [4] (setting [8]), 99% (active); in experiment [4] (at 50.0 µM), 99.1% (active). Further, the growth inhibition in experiment [5] (setting [7]) is 96% (active); in experiment [5] (setting [8]) it was 100% (active); in experiment [5] (at 50.0 µM), 99.6% (active); in experiment [6] (setting [7]), 89% (active); in experiment [6] (setting [8]) it was 99% (active); in experiment [6] (at 50.0 µM) it was 99.5% (active).

As for `CCOC(=O)C1=C(C)Oc2cc3c(cc2C1c1cc(OC)c(OC)c(OC)c1)OCO3` (configuration not stated), the growth inhibition in experiment [1] (setting [7]) is 8% (inactive); in experiment [1] (setting [8]), 40% (inactive); in experiment [1] (at 50.0 µM), 54.6% (inactive); in experiment [2] (setting [7]), 11% (inactive); in experiment [2] (setting [8]), 64% (inactive); in experiment [2] (at 50.0 µM) it was 28.9% (inactive). Moreover, the growth inhibition in experiment [3] (setting [7]) was -1% (inactive); in experiment [3] (setting [8]) it was 37% (inactive); in experiment [3] (at 50.0 µM), 47.3% (inactive); in experiment [4] (setting [7]), 11% (inactive); in experiment [4] (setting [8]) it was 89% (active); in experiment [4] (at 50.0 µM), 19.1% (inactive). For the same molecule, the growth inhibition is 36% (inactive) in experiment [5] (setting [7]); 94% (active) in experiment [5] (setting [8]); 55.6% (inactive) in experiment [5] (at 50.0 µM); 12% (inactive) in experiment [6] (setting [7]); 83% (active) in experiment [6] (setting [8]); 45.8% (inactive) in experiment [6] (at 50.0 µM).

As for `CCCCCC1OC(CCCCC)OC(CCCCC)O1` (configuration not stated), the growth inhibition is -10% (inactive) in experiment [1] (setting [7]); 33% (inactive) in experiment [1] (setting [8]); 10.2% (inactive) in experiment [1] (at 50.0 µM); 13% (inactive) in experiment [2] (setting [7]); -19% (inactive) in experiment [2] (setting [8]); 6.6% (inactive) in experiment [2] (at 50.0 µM). Besides, the growth inhibition is 0% (inactive) in experiment [3] (setting [7]); 7% (inactive) in experiment [3] (setting [8]); 16.3% (inactive) in experiment [3] (at 50.0 µM); 4% (inactive) in experiment [4] (setting [7]); 3% (inactive) in experiment [4] (setting [8]); 8.25% (inactive) in experiment [4] (at 50.0 µM). Also, the growth inhibition in experiment [5] (setting [7]) is -12% (inactive); in experiment [5] (setting [8]), 20% (inactive); in experiment [5] (at 50.0 µM), -13.9% (inactive); in experiment [6] (setting [7]), -8% (inactive); in experiment [6] (setting [8]), -3% (inactive); in experiment [6] (at 50.0 µM) it was 11.7% (inactive).
